Calls of active or inactive are those of the source. Unless noted, how the calls were made is not given here.
Columns and labels:
[1] = system: XIP peptide (Xip251-270) binding; experiment: small-molecule binders of XIP peptide, primary screen, biochemical, small-molecule microarray, fluorescence 635/667 nm, 0.1 µg/mL protein (AID 1182); conditions: fluorescent protein binding, 635 nm, higher = more signal, called active from +8 up or from −8 down
[2] = system: XIP peptide (Xip251-270); experiment: small-molecule binders of XIP peptide, primary screen, biochemical, small-molecule microarray, fluorescence 635/667 nm, 0.5 µg/mL protein (AID 1183); conditions: small-molecule microarray binding, fluorescence 635 nm; higher = more signal
[3] = Plasmodium falciparum growth inhibition, primary screen, strain 3D7, DAPI fluorescence, 100 nL (AID 1184);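 further: parasites grown inside human red blood cells in medium with human serum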; conditions: P. falciparum 3D7 growth, 3 d, higher = more signal
[4] = molecular target: Homeobox protein Hox-A13 (Mus musculus) (UniProt Q62424); experiment: inhibitors of HoxA13-DNA binding, primary screen, biochemical, fluorescence polarization, labeled oligonucleotide (AID 1185); conditions: 15 min, higher = more signal, called active from +8 up or from −8 down
[5] = inhibitors of hydroxyurea-induced Chk1 phosphorylation, primary screen, imaging, HeLa, phospho-Chk1 antibody, percent positive cells (AID 1186); conditions: hydroxyurea-induced phospho-Chk1 immunofluorescence imaging, higher = more signal
[6] = inhibitors of hydroxyurea-induced Chk1 phosphorylation, primary screen, imaging, HeLa, phospho-Chk1 nuclear intensity (AID 1187); conditions: hydroxyurea-induced phospho-Chk1 immunofluorescence imaging, higher = more signal

Sequence of Homeobox protein Hox-A13 (Mus musculus) (Q62424 whole entry, looked up): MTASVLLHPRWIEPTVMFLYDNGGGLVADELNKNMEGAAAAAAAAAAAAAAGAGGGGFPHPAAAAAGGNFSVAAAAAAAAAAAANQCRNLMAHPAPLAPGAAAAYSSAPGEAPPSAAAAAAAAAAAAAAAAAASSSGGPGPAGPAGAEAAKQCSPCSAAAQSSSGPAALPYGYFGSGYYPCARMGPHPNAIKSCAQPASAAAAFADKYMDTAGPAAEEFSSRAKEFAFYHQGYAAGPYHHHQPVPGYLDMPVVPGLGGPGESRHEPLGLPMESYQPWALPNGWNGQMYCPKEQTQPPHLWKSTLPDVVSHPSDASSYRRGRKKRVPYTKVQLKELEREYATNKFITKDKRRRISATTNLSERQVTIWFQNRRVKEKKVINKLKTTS

Row | Structure (SMILES) | composite z-score [1] | composite z-score [2] | z-score [3] | z-score [4] | z-score [5] | z-score [6]
1 | C=C[C@H]1C(C(=O)OCC)=CC[C@@H](c2ccccc2)N1S(=O)(=O)c1ccc(C)cc1 | 0.413 (inactive) | 0.635 | -1.89 | -2.34 (inactive) | -0.229 (inactive) | -0.732 (inactive)
2 | CCOC(=O)C[C@H]1[C@H](OC(=O)c2ccccc2-c2ccccc2)[C@@H](NC(=O)c2ccc3ccccc3c2)c2cc(OCCCO)ccc2N1C(=O)c1ccccc1 | -0.323 (inactive) | 0.306 | -1.72 | -2.39 (inactive) | 0.185 (inactive) | 0.361 (inactive)
3 | CCCCC(O)C1C=CC2C(=O)N(C)C(=O)C2N1N(c1ccccc1)c1ccccc1 (stereo not drawn) | 0.289 (inactive) | 0.771 | 1.01 | -4.42 (inactive) | -0.0768 (inactive) | -0.691 (inactive)
4 | COc1ccc([Si](C)(C)[C@@H]2[C@@H](CC(=O)N3Cc4ccccc4C[C@H]3CO)O[C@]3(C(=O)N(Cc4ccc(N5C(=O)c6cccc7cccc5c67)cc4)c4ccccc43)[C@H]2C)cc1 | 0.685 (inactive) | 0.747 | -0.962 | -1.98 (inactive) | 0.143 (inactive) | 0.973 (inactive)
5 | CCCN1C(=O)[C@]2(Cc3ccccc31)N=C(c1ccc(OCCCO)cc1)O[C@@H]2c1ccccc1 | -0.0074 (inactive) | 0.763 | -2.32 | -6.66 (inactive) | 0.0183 (inactive) | 0.825 (inactive)
6 | Cc1ccc(S[C@]2(C(=O)NCC(F)(F)F)CC(=O)N(Cc3cc(C(F)(F)F)cc(C(F)(F)F)c3)[C@@H]2c2ccc(CO)cc2I)cc1 | 1.46 (inactive) | 0.981 | -0.609 | -2.68 (inactive) | 0.427 (inactive) | 0.684 (inactive)
7 | CO[C@H]1O[C@H](CO)[C@@H](OC(=O)Nc2ccc3c(c2)OCO3)[C@H](OC(=O)Nc2ccc3c(c2)OCO3)[C@@H]1OC(=O)Nc1ccc2c(c1)OCO2 | 1.12 (inactive) | 0.904 | -2.31 | -4.7 (inactive) | -0.187 (inactive) | -0.119 (inactive)
8 | CCOC(=O)C[C@H]1[C@H](OC(=O)c2ccc(-c3ccccc3)cc2)[C@@H](NC(=O)CC(C)C)c2cc(OCCCO)ccc2N1C(=O)c1ccc2ccccc2n1 | -0.349 (inactive) | 0.381 | -0.459 | -2.19 (inactive) | 0.319 (inactive) | 0.571 (inactive)

Source: PubChem BioAssay
